# Laboratory results published in PubChem BioAssay (NCATS).
# Results filed as inconclusive are left out. Active and inactive are the calls of the source. Calls follow the shape of the dose curve; as a rule, active = well fitted curve in the direction sought with a large enough effect; inconclusive = small, poorly fitted or top-dose-only effect, or another doubt; inactive = no such curve, though single readings can be large; an effect the other way counts as inactive or inconclusive.
# Tests used:
# [1] = qHTS of pediatric cancer cell lines to identify multiple opportunities for drug repurposing: Primary screen for TC32 cells (AID 1347089); also: nearly all actives have a fitted effect of over 60% in size; also: potency is read from the fitted curve at half-maximal effect
# Procedure, shortened: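 Luminescent ATP read-out (CellTiter-Glo) of metabolically active TC32 cells after 48 h exposure. Concentration-response curves came from 11-point (MIPE, 0.78 nM–46 µM) or 8-point (NPC, 0.59 nM–46 µM) primary titrations; follow-up used 11 points.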
# [2] = qHTS of pediatric cancer cell lines to identify multiple opportunities for drug repurposing: Primary screen for DAOY cells (AID 1347090); also: nearly all actives have a fitted effect of over 55% in size; also: potency is read from the fitted curve at half-maximal effect
# Procedure, shortened: (§1)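 Eight- or eleven-point concentration series, 48 h treatment at 37 degrees C in growth media; readout CellTiter-Glo luminescence. Potency and efficacy were taken from the concentration-response curves.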
# [3] = qHTS of pediatric cancer cell lines to identify multiple opportunities for drug repurposing: Primary screen for A673 cells (AID 1347092); also: nearly all actives have a fitted effect of over 45% in size; also: potency is read from the fitted curve at half-maximal effect
# Procedure, shortened: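 Cell viability of A673 measured by CellTiter-Glo ATP luminescence after 48 hours compound exposure. Dilution series spanned 0.78 nM to 46 µM (MIPE, 11-point) or 0.59 nM to 46 µM (NPC, 8-point); bortezomib 2.3 uM positive control.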
# [4] = qHTS of pediatric cancer cell lines to identify multiple opportunities for drug repurposing: Primary screen for NB-EBc1 cells (AID 1347095); also: potency is read from the fitted curve at half-maximal effect
# Procedure, shortened: (§2)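 Following a 5-hour attachment period, cells at 500-1,000/well received compounds and were cultured for 48 hours. CellTiter-Glo was added and luminescence read to estimate viable, metabolically active cells.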
# [5] = qHTS of pediatric cancer cell lines to identify multiple opportunities for drug repurposing: Primary screen for U-2 OS cells (AID 1347096); also: nearly all actives have a fitted effect of over 50% in size; also: potency is read from the fitted curve at half-maximal effect
# Procedure, shortened: (§3)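 Cells (500-1,000/well) in growth media were settled 5 h at 37 degrees C, then given compounds for 48 h. Viability was read as CellTiter-Glo luminescence. Primary runs used MIPE at 11 points (0.78 nM-46 µM) and NPC at 8 points (0.59 nM-46 µM); follow-ups used 11 points.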
# [6] = qHTS of pediatric cancer cell lines to identify multiple opportunities for drug repurposing: Primary screen for Saos-2 cells (AID 1347097); also: potency is read from the fitted curve at half-maximal effect; nearly all actives have a fitted effect of over 40% in size
# Procedure, shortened: as §2
# [7] = qHTS of pediatric cancer cell lines to identify multiple opportunities for drug repurposing: Primary screen for SK-N-SH cells (AID 1347098); also: potency is read from the fitted curve at half-maximal effect; nearly all actives have a fitted effect of over 65% in size
# Procedure, shortened: (§4)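 Cells (500-1,000/well) rested 5 h, then received compounds for 48 h; metabolically active cells were measured by CellTiter-Glo luminescence. Final concentrations spanned up to 46 µM (MIPE, 11-point) or 0.59 nM-46 µM (NPC, 8-point) in primary screens, 11-point in follow-ups.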
# [8] = qHTS of pediatric cancer cell lines to identify multiple opportunities for drug repurposing: Primary screen for NB1643 cells (AID 1347099); also: nearly all actives have a fitted effect of over 50% in size; also: potency is read from the fitted curve at half-maximal effect
# Procedure, shortened: as §2
# [9] = qHTS of pediatric cancer cell lines to identify multiple opportunities for drug repurposing: Primary screen for LAN-5 cells (AID 1347100); also: potency is read from the fitted curve at half-maximal effect
# Procedure, shortened: as §3
# [10] = qHTS of pediatric cancer cell lines to identify multiple opportunities for drug repurposing: Primary screen for Rh18 cells (AID 1347102); also: nearly all actives have a fitted effect of over 65% in size; also: potency is read from the fitted curve at half-maximal effect
# Procedure, shortened: as §3
# [11] = qHTS of pediatric cancer cell lines to identify multiple opportunities for drug repurposing: Primary screen for RD cells (AID 1347104); also: nearly all actives have a fitted effect of over 55% in size; also: potency is read from the fitted curve at half-maximal effect
# Procedure, shortened: as §2
# [12] = qHTS of pediatric cancer cell lines to identify multiple opportunities for drug repurposing: Primary screen for MG 63 (6-TG R) cells (AID 1347105); also: nearly all actives have a fitted effect of over 50% in size; also: potency is read from the fitted curve at half-maximal effect
# Procedure, shortened: as §2
# [13] = qHTS of pediatric cancer cell lines to identify multiple opportunities for drug repurposing: Primary screen for OHS-50 cells (AID 1347103); also: nearly all actives have a fitted effect of over 40% in size; also: potency is read from the fitted curve at half-maximal effect
# Procedure, shortened: as §4
# [14] = qHTS of pediatric cancer cell lines to identify multiple opportunities for drug repurposing: Primary screen for SK-N-MC cells (AID 1347093); also: potency is read from the fitted curve at half-maximal effect
# Procedure, shortened: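 Metabolically active cells were quantified by ATP-dependent luminescence (CellTiter-Glo, 15 min at room temperature) following 48 h treatment. Cells had been plated at 500-1,000 per well and settled for 5 h beforehand.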
# [15] = qHTS of pediatric cancer cell lines to identify multiple opportunities for drug repurposing: Primary screen for control Hh wild type fibroblast cells (AID 1347106);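 also: series mostly up to about 46 µM; a drop in luminescence marks cytotoxicity and a rise apparent proliferation; nearly all actives have a fitted effect of over 55% in size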
# Procedure, shortened: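 Viability after 48 h compound treatment at 37C, 500-1,000 cells/well, read as ATP luminescence with CellTiter-Glo. Primary screens used 11-point (MIPE, 0.78 nM-46 µM) or 8-point (NPC, 0.59 nM-46 µM) final concentrations; follow-up screens used 11-point dilutions.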
# [16] = qHTS of pediatric cancer cell lines to identify multiple opportunities for drug repurposing: Primary screen for BT-37 cells (AID 1347094); also: potency is read from the fitted curve at half-maximal effect
# Procedure, shortened: as §2
# [17] = qHTS of pediatric cancer cell lines to identify multiple opportunities for drug repurposing: Primary screen for BT-12 cells (AID 1347101); also: nearly all actives have a fitted effect of over 25% in size; also: potency is read from the fitted curve at half-maximal effect
# Procedure, shortened: as §4
# [18] = qHTS of pediatric cancer cell lines to identify multiple opportunities for drug repurposing: Primary screen for SJ-GBM2 cells (AID 1347091); also: potency is read from the fitted curve at half-maximal effect
# Procedure, shortened: as §1
SMILES,Potency [1],Potency [2],Potency [3],Potency [4],Potency [5],Potency [6],Potency [7],Potency [8],Potency [9],Potency [10],Potency [11],Potency [12],Potency [13],Potency [14],Potency [15],Potency [16],Potency [17],Potency [18]
CNC(=O)c1c(F)cccc1Nc1nc(Nc2cc3c(cc2OC)CCN3C(=O)CN(C)C)nc2[nH]ccc12,5.87 µM (active),0.118 µM (active),0.0935 µM (active),0.332 µM (active),inactive,2.09 µM (active),8.57 µM (active),0.132 µM (active),0.0526 µM (active),8.33 µM (active),0.662 µM (active),18.7 µM (active),–,–,–,–,–,–
CCC(=C(c1ccccc1)c1ccc(OCCN(C)C)cc1)c1ccccc1,inactive,inactive,–,–,inactive,–,–,–,–,inactive,–,inactive,21.7 µM (active),–,–,–,–,–
COc1cc(C(=O)NS(=O)(=O)c2ccccc2C)ccc1Cc1cn(C)c2ccc(NC(=O)OC3CCCC3)cc12,inactive,29.6 µM (active),14.8 µM (active),inactive,–,20.9 µM (active),–,–,–,26.4 µM (active),37.2 µM (active),29.6 µM (active),21.7 µM (active),8.33 µM (active),inactive,–,–,–
CC(C)Nc1cc(C(F)(F)F)cc2nc(NC(=O)c3cccnc3)nn12,inactive,inactive,–,inactive,inactive,–,–,–,inactive,inactive,inactive,inactive,–,–,inactive,inactive,inactive,–
CCOC(=O)C1=C(C)NC2=C(C(=O)CC(C)(C)C2)C1c1ccc(-c2ccccc2)cc1 (centres undefined),inactive,–,3.72 µM (active),5.9 µM (active),–,3.32 µM (active),–,–,–,16.6 µM (active),16.6 µM (active),14.8 µM (active),19.3 µM (active),–,–,3.85 µM (active),24.3 µM (active),4.69 µM (active)
COc1c(OCCCN2CCOCC2)ccc2c3n(c(=NC(=O)c4cnc(N)nc4)nc12)CCN3,2.55 µM (active),–,0.162 µM (active),0.102 µM (active),inactive,–,–,–,0.407 µM (active),0.0812 µM (active),0.0724 µM (active),0.0407 µM (active),0.0211 µM (active),0.0288 µM (active),inactive,–,–,2.04 µM (active)
Cn1cc(-c2[nH]c3cc(NC(=O)[C@H](N)C4CCCCC4)cc4c3c2C=NNC4=O)cn1,2.62 µM (active),–,5.9 µM (active),0.59 µM (active),11.8 µM (active),4.69 µM (active),19.2 µM (active),–,1.48 µM (active),–,14.8 µM (active),–,1.22 µM (active),0.296 µM (active),inactive,–,inactive,0.59 µM (active)
O=C(NCCS(=O)(=O)c1ccc(C(F)(F)F)cn1)c1ccc(Cl)cc1,inactive,–,inactive,inactive,inactive,–,–,inactive,inactive,inactive,inactive,inactive,inactive,–,inactive,inactive,inactive,inactive
COc1cc2ncnc(Nc3ccc(F)c(Cl)c3)c2cc1NC(=O)C=CCN1CCCCC1,inactive,–,18.7 µM (active),26.4 µM (active),–,16.6 µM (active),–,14.8 µM (active),14.8 µM (active),18.7 µM (active),29.6 µM (active),inactive,7.69 µM (active),–,inactive,24.3 µM (active),24.3 µM (active),8.33 µM (active)
